For 40 compounds, percent of DMSO control GFP results are on record in PubChem BioAssay.

Results filed as inconclusive are left out. Active and inactive are the calls of the source. Rule as the data show it: active = percent of DMSO control GFP below about 86%; inactive = the rest, inconclusive results apart.

A short description of the test: yeast TOR pathway RPL19A-GFP modulators, primary screen, cell-based, S. cerevisiae, multiplex flow cytometry (AID 1862).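 Also: lower values mimic rapamycin by blocking the RPL19A rise seen in DMSO cells.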 The following applies: S. cerevisiae RPL19A-GFP strain, flow cytometry fluorescence, 3 h; at 10 µM; active compounds read low. A general note: In flow cytometry, cells or beads pass a laser one at a time.
For `CCC(C)NCCOc1ccc(C(C)(C)c2ccccc2)cc1` (stereo not given), the percent of DMSO control GFP is 107% (inactive).

Turning to `O=C(NCc1ccc(N2CCCC2=O)cc1)c1ccc(F)cc1`, the percent of DMSO control GFP was 103% (inactive).

`CC1(C)O[C@@H]2C[C@H]3[C@@H]4C[C@H](F)C5=CC(=O)CC[C@]5(C)[C@H]4[C@@H](O)C[C@]3(C)[C@]2(C(=O)CO)O1`: the percent of DMSO control GFP was 97.9% (inactive).

Turning to `N/C(=N\OC(=O)CCCOc1ccc(Cl)cc1Cl)c1ccncc1`, the percent of DMSO control GFP was 96.4% (inactive).

`COCCCN1C(=O)/C(=C\c2cccs2)C(C(=O)OC)=C1C`: the percent of DMSO control GFP is 99.9% (inactive).

For the compound `Cc1ccc2nc(C)c3c(c2c1)OC(C(C)(Cl)Br)C3` (stereo not given), the percent of DMSO control GFP is 102% (inactive).

On to `CC12COC3(C(=O)Nc4ccc(F)cc4)CC1CCC32C` (stereo not given), for which the percent of DMSO control GFP is 94.2% (inactive).

For the compound `Cc1ccnc(NS(=O)(=O)c2ccc(N)cc2)n1`, the percent of DMSO control GFP was 102% (inactive).

For the compound `CC1(C)CC(=O)c2cnc(NC(=O)C3CCCC3)nc2C1`, the percent of DMSO control GFP is 105% (inactive).

In the case of `COc1ccc(CCN2CNc3c(c(=O)n(C)c(=O)n3C)C2)cc1OC`, the percent of DMSO control GFP is 99.8% (inactive).

Take `O=C(O)CCCc1ccccc1`: the percent of DMSO control GFP was 104% (inactive).

Take `CCCNCC(O)COc1ccccc1C(=O)CCc1ccccc1` (stereo not given): the percent of DMSO control GFP is 101% (inactive).

For the compound `COc1ccc(C(=O)O)cc1F`, the percent of DMSO control GFP is 104% (inactive).

As for `COc1cc(C)nc(-n2nc(C)cc2OC)n1`, the percent of DMSO control GFP is 101% (inactive).

In the case of `CCCCCCC(=O)N(O)C1CC(=O)N(Cc2ccccc2)C1=O` (stereo not given), the percent of DMSO control GFP was 106% (inactive).

Regarding `CC(=O)N1CCN(c2ccc(NC(=O)/C=C/c3ccccc3)cc2)CC1`, the percent of DMSO control GFP was 103% (inactive).

`Cc1ccc(Nc2ncccc2C(=O)O)cc1C`: the percent of DMSO control GFP is 90.6% (inactive).

For the compound `CCCCCCCC(=O)OCC(O)CO` (stereo not given), the percent of DMSO control GFP was 108% (inactive).

As to `CSCCC(NC(C)=O)C(=O)Oc1ccc2c3c(c(=O)oc2c1)CCCC3` (stereo not given), the percent of DMSO control GFP was 102% (inactive).

As for `CC(C)CN1CCN(Cc2ccc(C#CC(C)(C)O)cc2)CC1CCO` (stereo not given), the percent of DMSO control GFP was 92% (inactive).

Consider `Cc1nc(C2CC(=O)OC23CCCCC3)cs1` (stereo not given), for which the percent of DMSO control GFP is 94.4% (inactive).

`CO[C@H]1C=CO[C@@]2(C)Oc3c(C)c(O)c4c(O)c(c(C=NN5CCN(C)CC5)c(O)c4c3C2=O)NC(=O)C(C)=CC=C[C@H](C)[C@H](O)[C@@H](C)[C@@H](O)[C@@H](C)[C@H](OC(C)=O)[C@@H]1C`: the percent of DMSO control GFP is 93.3% (inactive).

Consider `COc1cccc(-n2cc(CNCc3c(C(=O)N(C)C)nc4ccc(Cl)cn34)cn2)c1`, for which the percent of DMSO control GFP was 103% (inactive).

On to `S=C(c1ccc2c(c1)OCO2)N1CCCCC1`, for which the percent of DMSO control GFP is 101% (inactive).

With `CC(C)Oc1ccc2c(=O)c(-c3ccccc3)coc2c1`, the percent of DMSO control GFP is 86.5% (inactive).

Turning to `CCn1cc(CN2N=C(C)CC2c2ccccc2)c(C)n1` (stereo not given), the percent of DMSO control GFP was 95.6% (inactive).

In the case of `CCCCOc1ccc(C(=O)CCN2CCCCC2)cc1`, the percent of DMSO control GFP was 109% (inactive).

Regarding `NCCCC(N)(C(=O)O)C(F)F` (stereo not given), the percent of DMSO control GFP was 93.5% (inactive).

For the compound `C[N+](C)(C)CCOP(=O)([O-])OC[C@H](O)CO`, the percent of DMSO control GFP is 103% (inactive).

As to `O=C(O)C1CCN(C(=O)COc2ccc3c4c(c(=O)oc3c2)CCC4)CC1`, the percent of DMSO control GFP was 105% (inactive).

With `COc1ccc(OC)c(S(=O)(=O)N2CCCc3ccccc32)c1`, the percent of DMSO control GFP was 101% (inactive).

With `COc1ccc2[nH]c(=O)c3c(c2c1)OC(C)(C)C=C3`, the percent of DMSO control GFP was 93.7% (inactive).

For the compound `CCN1CCN(C(=S)c2ccc(OC)cc2)CC1`, the percent of DMSO control GFP was 101% (inactive).

Turning to `C=CCOc1ccc(C(=O)CC)cc1OC`, the percent of DMSO control GFP was 102% (inactive).

In the case of `CCc1cccc2c3c([nH]c12)C(CC)(CC(=O)O)OCC3` (stereo not given), the percent of DMSO control GFP was 103% (inactive).

With `COc1ccc(OC(C)C(=O)Nc2ccccc2F)cc1` (stereo not given), the percent of DMSO control GFP was 102% (inactive).

Consider `CCCC(=O)Nc1ccccc1NC(C)=O`, for which the percent of DMSO control GFP is 101% (inactive).

Regarding `O=C(O)CCCCCCNC(=O)c1cncc(O)c1`, the percent of DMSO control GFP is 104% (inactive).

As to `COc1ccc(Br)cc1C(=O)Nc1ccc(C(=O)O)cc1`, the percent of DMSO control GFP was 107% (inactive).

For the compound `CC[N+]1(CC)CC2=Cc3ccccc3CC2C1` (stereo not given), the percent of DMSO control GFP was 91.5% (inactive).
